Reference: the supplement of paper PMC10849652
The full data set covers some 8,800 targets. This sample favours those with a hit. About 0.5% of all pairs of compound and target were hits.

The targets below were run with CC1=C2C(=CC=C1)N=C(N(C2=O)C3=CC=CC=C3C)CN4C=NC5=C(N=CN=C54)N (assay: log2 fold change, soluble protein after heating vs DMSO (PISA); higher = thermal stabilisation; K562 lysate, 10 uM; active = over 0.2 and 3.5 SD of the protein, either way, in both replicates (recomputed)).
Procedure, shortened: (§1)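 To prepare the extract, K562 pellets were dounce-homogenised in PBS pH 7.4 with 1 mM MgCl2, giving crude material at 1 mg/mL protein. This was treated with 10 μM compound for 30 min, then heated in aliquots for 3 min over 48°C-58°C before pooling and addition of NP-40 to 0.5% at 4°C. Centrifugation at 21,000xg for 90 min left soluble protein in the supernatant, which TMTpro 16plex LC-MS/MS quantified with equalised channel sums. Results are log-two fold changes in thermal stability compared with solvent controls, from duplicates.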

Chain of UniProt Q9NZ43 (Q9NZ43 whole entry, looked up): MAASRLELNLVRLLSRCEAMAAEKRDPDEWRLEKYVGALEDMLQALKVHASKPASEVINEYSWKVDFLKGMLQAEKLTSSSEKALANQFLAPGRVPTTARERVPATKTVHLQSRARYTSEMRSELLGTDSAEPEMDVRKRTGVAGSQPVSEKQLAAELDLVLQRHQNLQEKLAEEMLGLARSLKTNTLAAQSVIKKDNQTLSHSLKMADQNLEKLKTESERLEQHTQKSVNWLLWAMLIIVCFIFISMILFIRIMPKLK
Chain of UniProt Q9UN37 (Q9UN37 whole entry, looked up): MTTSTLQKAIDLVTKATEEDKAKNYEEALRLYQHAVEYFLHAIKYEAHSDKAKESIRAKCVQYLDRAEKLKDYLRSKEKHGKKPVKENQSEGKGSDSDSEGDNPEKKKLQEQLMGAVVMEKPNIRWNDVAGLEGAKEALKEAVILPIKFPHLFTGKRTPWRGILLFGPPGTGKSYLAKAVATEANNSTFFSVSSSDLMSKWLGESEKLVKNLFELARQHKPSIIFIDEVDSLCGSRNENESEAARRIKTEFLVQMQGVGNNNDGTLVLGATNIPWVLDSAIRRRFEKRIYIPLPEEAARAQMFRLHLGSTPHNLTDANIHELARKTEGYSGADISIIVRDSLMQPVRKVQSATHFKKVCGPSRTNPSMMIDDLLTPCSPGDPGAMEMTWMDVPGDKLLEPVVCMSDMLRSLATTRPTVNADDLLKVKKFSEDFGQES
Chain of UniProt A8MPS7 (A8MPS7 whole entry, looked up): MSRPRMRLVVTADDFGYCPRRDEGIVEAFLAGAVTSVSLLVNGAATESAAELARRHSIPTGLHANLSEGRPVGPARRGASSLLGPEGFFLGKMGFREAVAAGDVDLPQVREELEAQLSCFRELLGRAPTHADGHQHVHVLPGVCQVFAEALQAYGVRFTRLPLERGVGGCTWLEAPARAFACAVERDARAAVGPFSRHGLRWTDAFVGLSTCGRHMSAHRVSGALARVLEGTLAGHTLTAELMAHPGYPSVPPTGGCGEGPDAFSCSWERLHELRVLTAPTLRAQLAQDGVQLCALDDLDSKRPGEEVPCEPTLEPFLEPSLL
Chain of UniProt Q6PHR2 (Q6PHR2 whole entry, looked up): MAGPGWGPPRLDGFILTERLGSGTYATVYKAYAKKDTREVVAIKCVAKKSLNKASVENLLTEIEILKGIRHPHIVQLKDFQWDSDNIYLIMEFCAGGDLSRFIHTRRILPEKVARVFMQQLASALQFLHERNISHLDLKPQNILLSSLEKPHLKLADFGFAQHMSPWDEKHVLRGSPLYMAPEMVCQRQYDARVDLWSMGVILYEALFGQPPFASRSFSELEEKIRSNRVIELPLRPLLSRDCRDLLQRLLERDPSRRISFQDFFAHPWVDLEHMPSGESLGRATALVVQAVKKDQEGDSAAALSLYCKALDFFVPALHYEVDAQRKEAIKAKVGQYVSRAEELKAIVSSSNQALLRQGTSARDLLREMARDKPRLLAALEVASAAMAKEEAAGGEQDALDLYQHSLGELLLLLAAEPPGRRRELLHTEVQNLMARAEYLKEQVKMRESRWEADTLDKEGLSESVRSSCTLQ
Chain of UniProt Q96S15 (Q96S15 whole entry, looked up): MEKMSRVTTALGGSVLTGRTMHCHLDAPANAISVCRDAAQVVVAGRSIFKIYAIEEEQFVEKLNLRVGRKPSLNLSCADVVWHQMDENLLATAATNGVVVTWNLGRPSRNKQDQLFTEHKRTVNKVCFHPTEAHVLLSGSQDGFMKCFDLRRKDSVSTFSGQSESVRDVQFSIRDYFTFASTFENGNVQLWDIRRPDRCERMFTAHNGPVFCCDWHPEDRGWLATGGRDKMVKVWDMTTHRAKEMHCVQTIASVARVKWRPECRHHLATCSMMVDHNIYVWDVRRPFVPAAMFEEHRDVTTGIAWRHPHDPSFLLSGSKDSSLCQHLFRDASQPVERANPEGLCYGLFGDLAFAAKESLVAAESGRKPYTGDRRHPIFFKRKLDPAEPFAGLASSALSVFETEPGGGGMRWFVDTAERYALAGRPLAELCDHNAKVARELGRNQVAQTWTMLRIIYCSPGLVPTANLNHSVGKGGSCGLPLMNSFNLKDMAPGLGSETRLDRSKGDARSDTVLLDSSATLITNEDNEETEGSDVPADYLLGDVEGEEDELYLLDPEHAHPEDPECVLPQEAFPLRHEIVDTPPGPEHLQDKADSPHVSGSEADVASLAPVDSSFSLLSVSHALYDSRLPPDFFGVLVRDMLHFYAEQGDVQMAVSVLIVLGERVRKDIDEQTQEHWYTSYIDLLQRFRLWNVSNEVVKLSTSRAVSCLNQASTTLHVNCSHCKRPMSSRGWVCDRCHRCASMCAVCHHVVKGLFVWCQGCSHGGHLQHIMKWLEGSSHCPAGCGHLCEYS
Chain of UniProt Q7Z739 (Q7Z739 whole entry, looked up): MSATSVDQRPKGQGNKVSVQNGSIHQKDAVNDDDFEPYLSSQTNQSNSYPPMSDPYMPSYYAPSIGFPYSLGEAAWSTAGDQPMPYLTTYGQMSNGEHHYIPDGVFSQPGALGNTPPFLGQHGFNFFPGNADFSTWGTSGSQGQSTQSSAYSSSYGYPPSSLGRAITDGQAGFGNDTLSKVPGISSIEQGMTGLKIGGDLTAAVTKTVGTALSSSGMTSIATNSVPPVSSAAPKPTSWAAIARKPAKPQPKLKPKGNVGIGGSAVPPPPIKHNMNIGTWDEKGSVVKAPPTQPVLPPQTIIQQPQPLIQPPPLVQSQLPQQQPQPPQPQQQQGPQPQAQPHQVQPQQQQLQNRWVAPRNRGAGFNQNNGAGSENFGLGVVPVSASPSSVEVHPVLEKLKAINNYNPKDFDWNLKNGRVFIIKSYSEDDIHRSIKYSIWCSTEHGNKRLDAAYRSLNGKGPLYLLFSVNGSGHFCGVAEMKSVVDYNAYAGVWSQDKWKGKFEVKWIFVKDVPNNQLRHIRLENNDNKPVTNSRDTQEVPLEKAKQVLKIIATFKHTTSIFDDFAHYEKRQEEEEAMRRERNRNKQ
Chain of UniProt Q9BZI7 (Q9BZI7 whole entry, looked up): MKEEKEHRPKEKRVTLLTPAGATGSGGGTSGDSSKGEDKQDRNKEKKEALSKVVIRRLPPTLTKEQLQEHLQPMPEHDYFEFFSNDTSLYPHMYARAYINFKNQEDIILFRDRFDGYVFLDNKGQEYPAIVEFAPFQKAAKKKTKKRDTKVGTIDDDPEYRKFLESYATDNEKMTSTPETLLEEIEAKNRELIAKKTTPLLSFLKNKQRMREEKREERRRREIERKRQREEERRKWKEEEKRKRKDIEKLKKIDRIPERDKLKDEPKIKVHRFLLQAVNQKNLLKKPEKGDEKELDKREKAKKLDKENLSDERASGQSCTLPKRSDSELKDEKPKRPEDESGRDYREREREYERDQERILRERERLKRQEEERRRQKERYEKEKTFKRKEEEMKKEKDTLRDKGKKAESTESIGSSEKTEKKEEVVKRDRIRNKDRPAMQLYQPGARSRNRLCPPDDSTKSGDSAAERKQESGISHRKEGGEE
Chain of UniProt Q86WB0 (Q86WB0 whole entry, looked up): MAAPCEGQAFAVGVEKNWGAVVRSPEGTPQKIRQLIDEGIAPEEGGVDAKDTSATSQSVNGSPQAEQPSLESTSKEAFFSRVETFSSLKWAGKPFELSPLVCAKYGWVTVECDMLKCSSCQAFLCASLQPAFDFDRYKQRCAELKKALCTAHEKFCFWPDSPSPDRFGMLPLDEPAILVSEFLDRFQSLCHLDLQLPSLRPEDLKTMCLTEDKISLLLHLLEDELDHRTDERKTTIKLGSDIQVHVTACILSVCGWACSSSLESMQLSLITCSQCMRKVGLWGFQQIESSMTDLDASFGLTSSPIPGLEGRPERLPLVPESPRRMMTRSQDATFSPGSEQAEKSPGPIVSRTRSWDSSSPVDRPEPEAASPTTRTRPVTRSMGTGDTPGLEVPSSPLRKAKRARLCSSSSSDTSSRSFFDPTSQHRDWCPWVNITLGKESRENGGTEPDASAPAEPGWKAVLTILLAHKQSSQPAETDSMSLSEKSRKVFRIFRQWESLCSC
Chain of UniProt Q9H9H4 (Q9H9H4 whole entry, looked up): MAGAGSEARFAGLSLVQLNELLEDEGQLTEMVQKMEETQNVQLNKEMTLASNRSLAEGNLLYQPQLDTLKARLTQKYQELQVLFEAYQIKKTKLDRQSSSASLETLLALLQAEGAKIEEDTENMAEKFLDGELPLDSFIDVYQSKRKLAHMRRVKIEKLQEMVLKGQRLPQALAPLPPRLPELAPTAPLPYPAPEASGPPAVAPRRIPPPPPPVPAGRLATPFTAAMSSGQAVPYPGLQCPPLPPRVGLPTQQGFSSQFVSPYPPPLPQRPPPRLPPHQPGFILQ
Chain of UniProt Q96NC0 (Q96NC0 whole entry, looked up): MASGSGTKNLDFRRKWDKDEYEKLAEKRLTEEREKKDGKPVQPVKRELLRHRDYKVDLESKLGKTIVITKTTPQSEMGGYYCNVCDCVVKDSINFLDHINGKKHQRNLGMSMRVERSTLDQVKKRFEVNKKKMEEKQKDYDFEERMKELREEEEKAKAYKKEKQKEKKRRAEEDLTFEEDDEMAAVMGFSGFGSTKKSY
Chain of UniProt Q9NUE0 (Q9NUE0 whole entry, looked up): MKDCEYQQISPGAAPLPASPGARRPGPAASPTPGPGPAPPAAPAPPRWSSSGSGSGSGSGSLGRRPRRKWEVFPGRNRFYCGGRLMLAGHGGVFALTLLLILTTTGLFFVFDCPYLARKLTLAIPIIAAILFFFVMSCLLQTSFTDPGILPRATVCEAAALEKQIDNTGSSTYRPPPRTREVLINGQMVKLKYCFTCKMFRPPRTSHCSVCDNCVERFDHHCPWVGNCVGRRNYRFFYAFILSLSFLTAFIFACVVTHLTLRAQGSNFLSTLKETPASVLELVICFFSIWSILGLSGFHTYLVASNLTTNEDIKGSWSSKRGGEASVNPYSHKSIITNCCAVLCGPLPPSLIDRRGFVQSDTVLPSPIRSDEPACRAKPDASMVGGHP
Chain of UniProt O00258 (O00258 whole entry, looked up): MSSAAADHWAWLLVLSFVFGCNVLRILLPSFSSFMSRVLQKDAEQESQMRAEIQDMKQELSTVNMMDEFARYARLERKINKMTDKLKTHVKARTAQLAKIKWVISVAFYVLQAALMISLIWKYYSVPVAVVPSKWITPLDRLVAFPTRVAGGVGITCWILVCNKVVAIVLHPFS

| Target | log2 fold change |
| --- | --- |
| ZDHHC18 (UniProt Q9NUE0) | 0.075 (inactive) |
| WRB (UniProt O00258) | -0.029 (inactive) |
| WDR62 isoform 4 (UniProt O43379) | -0.011 (inactive) |
| WDR91 (UniProt A4D1P6) | 0.009 (inactive) |
| UQCRC2 (UniProt P22695) | -0.007 (inactive) |
| WDR3 (UniProt Q9UNX4) | 0.006 (inactive) |
| YDJC (UniProt A8MPS7) | -0.003 (inactive) |
| WIPI2 (UniProt Q9Y4P8) | -0.008 (inactive) |
| VAV3 isoform 4 (UniProt Q9UKW4) | 0.096 (inactive) |
| VPS13C (UniProt Q709C8) | 0.061 (inactive) |
| VPS37B (UniProt Q9H9H4) | 0.01 (inactive) |
| VAC14 (UniProt Q08AM6) | 0.042 (inactive) |
| WDR7 (UniProt Q9Y4E6) | 0.019 (inactive) |
| VPS35L (UniProt Q7Z3J2) | 0.044 (inactive) |
| VPS54 (UniProt Q9P1Q0) | 0.044 (inactive) |
| YRDC (UniProt Q86U90) | -0.046 (inactive) |

| Target | log2 fold change |
| --- | --- |
| UXT isoform 2 (UniProt Q9UBK9) | 0.008 (inactive) |
| ZC3HC1 (UniProt Q86WB0) | 0.006 (inactive) |
| UPF3B (UniProt Q9BZI7) | -0.043 (inactive) |
| YLPM1 (UniProt P49750) | 0.034 (inactive) |
| ULK3 isoform 4 (UniProt Q6PHR2) | -0.117 (inactive) |
| YES1 (UniProt P07947) | 0.009 (inactive) |
| UQCC2 (UniProt Q9BRT2) | -0.056 (inactive) |
| ZMAT2 (UniProt Q96NC0) | 0.03 (inactive) |
| YTHDF3 (UniProt Q7Z739) | 0.063 (inactive) |
| VPS4A (UniProt Q9UN37) | -0.102 (inactive) |
| USE1 (UniProt Q9NZ43) | -0.119 (inactive) |
| WDR24 (UniProt Q96S15) | -0.093 (inactive) |
| ZNF217 (UniProt O75362) | 0.129 (inactive) |
| USP10 isoform 2 (UniProt Q14694) | 0 (inactive) |
| USP48 isoform 8 (UniProt Q86UV5) | 0.015 (inactive) |

Each target was assayed with Cc1sc2c(c1C)C(c1ccc(Cl)cc1)=N[C@@H](CC(=O)OC(C)(C)C)c1nnc(C)n1-2 in the same assay as above.
Procedure, shortened: as §1

| Target | log2 fold change |
| --- | --- |
| ZDHHC18 (UniProt Q9NUE0) | -0.072 (inactive) |
| WRB (UniProt O00258) | 0 (inactive) |
| WDR62 isoform 4 (UniProt O43379) | 0.003 (inactive) |
| WDR91 (UniProt A4D1P6) | -0.02 (inactive) |
| UQCRC2 (UniProt P22695) | 0.006 (inactive) |
| WDR3 (UniProt Q9UNX4) | -0.014 (inactive) |
| YDJC (UniProt A8MPS7) | 0.012 (inactive) |
| WIPI2 (UniProt Q9Y4P8) | -0.055 (inactive) |
| VAV3 isoform 4 (UniProt Q9UKW4) | 0.001 (inactive) |
| VPS13C (UniProt Q709C8) | 0.018 (inactive) |
| VPS37B (UniProt Q9H9H4) | -0.01 (inactive) |
| VAC14 (UniProt Q08AM6) | -0.012 (inactive) |
| WDR7 (UniProt Q9Y4E6) | 0.029 (inactive) |
| VPS35L (UniProt Q7Z3J2) | -0.032 (inactive) |
| VPS54 (UniProt Q9P1Q0) | 0.053 (inactive) |
| YRDC (UniProt Q86U90) | -0.029 (inactive) |

| Target | log2 fold change |
| --- | --- |
| UXT isoform 2 (UniProt Q9UBK9) | -0.053 (inactive) |
| ZC3HC1 (UniProt Q86WB0) | 0.019 (inactive) |
| UPF3B (UniProt Q9BZI7) | 0.022 (inactive) |
| YLPM1 (UniProt P49750) | 0.005 (inactive) |
| ULK3 isoform 4 (UniProt Q6PHR2) | -0.026 (inactive) |
| YES1 (UniProt P07947) | -0.045 (inactive) |
| UQCC2 (UniProt Q9BRT2) | -0.057 (inactive) |
| ZMAT2 (UniProt Q96NC0) | 0.03 (inactive) |
| YTHDF3 (UniProt Q7Z739) | -0.01 (inactive) |
| VPS4A (UniProt Q9UN37) | 0.017 (inactive) |
| USE1 (UniProt Q9NZ43) | -0.109 (inactive) |
| WDR24 (UniProt Q96S15) | 0.002 (inactive) |
| ZNF217 (UniProt O75362) | 0.053 (inactive) |
| USP10 isoform 2 (UniProt Q14694) | -0.013 (inactive) |
| USP48 isoform 8 (UniProt Q86UV5) | 0.003 (inactive) |

Each target was assayed with c1ccc([C@@H]2C[C@H]2NC2CCNCC2)cc1 in the same assay as above.
Procedure, shortened: as §1

| Target | log2 fold change |
| --- | --- |
| ZDHHC18 (UniProt Q9NUE0) | 0.043 (inactive) |
| WRB (UniProt O00258) | -0.191 (inactive) |
| WDR62 isoform 4 (UniProt O43379) | 0.038 (inactive) |
| WDR91 (UniProt A4D1P6) | 0.026 (inactive) |
| UQCRC2 (UniProt P22695) | -0.015 (inactive) |
| WDR3 (UniProt Q9UNX4) | 0.056 (inactive) |
| YDJC (UniProt A8MPS7) | 0.018 (inactive) |
| WIPI2 (UniProt Q9Y4P8) | -0.096 (inactive) |
| VAV3 isoform 4 (UniProt Q9UKW4) | -0.391 (inactive) |
| VPS13C (UniProt Q709C8) | 0.008 (inactive) |
| VPS37B (UniProt Q9H9H4) | 0.064 (inactive) |
| VAC14 (UniProt Q08AM6) | 0.001 (inactive) |
| WDR7 (UniProt Q9Y4E6) | -0.027 (inactive) |
| VPS35L (UniProt Q7Z3J2) | 0.013 (inactive) |
| VPS54 (UniProt Q9P1Q0) | -0.217 (inactive) |
| YRDC (UniProt Q86U90) | -0.053 (inactive) |

| Target | log2 fold change |
| --- | --- |
| UXT isoform 2 (UniProt Q9UBK9) | -0.071 (inactive) |
| ZC3HC1 (UniProt Q86WB0) | 0.061 (inactive) |
| UPF3B (UniProt Q9BZI7) | -0.097 (inactive) |
| YLPM1 (UniProt P49750) | 0.05 (inactive) |
| ULK3 isoform 4 (UniProt Q6PHR2) | 0.125 (inactive) |
| YES1 (UniProt P07947) | 0 (inactive) |
| UQCC2 (UniProt Q9BRT2) | 0.095 (inactive) |
| ZMAT2 (UniProt Q96NC0) | 0.013 (inactive) |
| YTHDF3 (UniProt Q7Z739) | -0.018 (inactive) |
| VPS4A (UniProt Q9UN37) | 0.074 (inactive) |
| USE1 (UniProt Q9NZ43) | -0.002 (inactive) |
| WDR24 (UniProt Q96S15) | -0.024 (inactive) |
| ZNF217 (UniProt O75362) | 0 (inactive) |
| USP10 isoform 2 (UniProt Q14694) | 0.023 (inactive) |
| USP48 isoform 8 (UniProt Q86UV5) | 0.035 (inactive) |
